Measurements as given in PubChem BioAssay (NCATS).
Inconclusive results are not listed. Calls of active or inactive are those of the source. Unless noted, the call rests on the fitted dose curve; in most records, active means well fitted curve in either direction with a large enough effect (not every such curve was filed as active); inconclusive means small, poorly fitted or top-dose-only effect, or another doubt; inactive means flat fitted curve, though single readings scatter.

Key:
[1] = biological target: Lysosomal acid glucosylceramidase (Homo sapiens) (UniProt P04062); assay: Glucocerebrosidase-p2 (AID 348; in the data active means potency below about 10 µM; further: potency means the concentration at half of the fitted maximal effect); settings: purified GBA, blue fluorogenic substrate, 40 min
Outline: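 Normal human glucocerebrosidase (0.2 nM) with blue fluorogenic substrate (80 uM final) in citrate/phosphate pH 5.9 with 10mM sodium taurocholate, 0.01% tween-20; 40 min RT, NaOH/glycine stop; fluorescence Ex 365/Em 440; AC50 from a titration from 0.6 nM upwards.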

[2] = AP1 Signaling Pathway (AID 357); settings: ME-180 AP-1-bla reporter, EGF-induced, beta-lactamase ratio, 5 h; at 7.69 µM (top of the series) unless noted;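 further: ME-180 reporter cells stimulated with EGF at its EC50 level; on the % scale 0 is the no-effect control and ±100 the full control effect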
Outline: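 Modulation of EGF-driven AP-1 transcription was assessed with a beta-lactamase reporter in ME-180 cells. Compound and EC50 EGF were co-incubated 5 hours at 37 °C before 2.5-hour CCF4 loading at room temperature and dual-emission reading.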

[3] = biological target: Cytochrome P450 1A2 (Homo sapiens) (UniProt P05177); assay: p450-cyp1a2 (AID 410; calls by dose curve; further: potency means the concentration at half of the fitted maximal effect;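 on activity change, negative = inhibition: -100% = full effect of reference inhibitor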); settings: recombinant CYP1A2, luciferin-ME demethylation, luminescence; series mostly up to 11.4 µM
Outline: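 Luminescent demethylation readout: Luciferin-ME (100uM, equal to Km) turned over by 20nM CYP1A2 for 60 min at room temperature after NADPH regeneration addition, following 10 min compound preincubation. Normalization used 57 uM furafylline as full inhibition.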

[4] = NFAT Signaling Pathway (AID 444); settings: Jurkat NFAT-bla M1, carbachol, beta-lactamase ratio, 5 h; at 7.69 µM (top of the series) unless noted;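 further: carbachol stimulus at about its EC50 of 1 µM final; on the % scale 0 is the no-effect control and ±100 the full control effect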
Outline: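 Jurkat cells with NFAT-driven β-lactamase reporter and co-expressed M1 receptor, stimulated with carbachol (final 1 uM, ~EC50), compound titration, 5 h at 37 °C. CCF4 loaded 1 h at RT; 460/530 nm ratio gave %activity and AC50.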

[5] = Stat Signaling Pathway (AID 446); settings: ME-180 SIE beta-lactamase reporter, IL-6 stimulated, 5 h; at 7.69 µM (top of the series) unless noted;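 further: ME-180 cervical cancer cells given 40 pM IL-6 alongside compound; SIE-controlled beta-lactamase reporter measured as 460/530 nm FRET emission ratio; on the % scale 0 is the no-effect control and ±100 the full control effect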
Outline: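 Compound effects on IL-6-induced STAT reporter activity were measured in ME-180 cells. After overnight culture, cells were co-treated with 40 pM IL-6 for 5 hrs before beta-lactamase substrate loading at room temperature.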

[6] = biological target: Glucocorticoid receptor (Homo sapiens) (UniProt P04150); assay: GR-GFP Redistribution (AID 450;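 active means compounds whose dose series gives a full or clear partial fitted curve of increased nuclear translocation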; further: potency means the concentration at half of the fitted maximal effect); settings: U2OS GR-GFP nuclear translocation, laser cytometry, 2 h
[7] = biological target: Glucocorticoid receptor (Homo sapiens) (UniProt P04150); assay: GR-EFC Redistribution (AID 451; calls by dose curve; further: potency means the concentration at half of the fitted maximal effect); settings: CHO-K1 GR-EFC translocation, beta-gal luminescence, 2 h
Outline: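 CHO-K1 cells expressing nuclear EA and GR-ED fragments of b-gal; compounds titrated up to 46 uM final, 2 h at 37 C. GR nuclear translocation read as complemented b-gal luminescence after 1 h RT detection.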

[8] = biological target: 3',5'-cyclic-AMP phosphodiesterase 4B (Homo sapiens) (UniProt Q07343); assay: qHTS Assay for Inhibitors of PDE-IV (AID 607; active means well fitted activation curve with a large enough effect in the main read-out, with a control signal flat, not every such curve was filed as active; further: % of control where 0% means no effect); settings: HEK293 ACTOne CNG channel cells, membrane potential fluorescence; series mostly up to 22.9 µM
Outline: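 ACTOne HEK293 cells carry a modified cAMP-gated CNG channel and express endogenous PDE4; plated 1000 cells/well, compounds up to 22.9 uM final. Membrane-potential dye fluorescence (ex 535/em 590) was read; parental cells received 10 uM forskolin + 100 uM RO 20-1724.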

[9] = biological target: Cytochrome P450 3A4 (Homo sapiens) (UniProt P08684); assay: qHTS Assay for Inhibitors and Substrates of Cytochrome P450 3A4 (AID 884; active means well fitted curve in the direction sought with a large enough effect; an effect the other way counts as inactive or inconclusive; further: potency means the concentration at half of the fitted maximal effect; nearly all actives have a fitted effect of over 50% in size); settings: recombinant CYP3A4, Luciferin-PPXE luminescence; series mostly up to 57.1 µM
Outline: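 Luminescent readout of luciferin produced by CYP3A4 (20 nM) dealkylation of Luciferin-PPXE, 25 uM (its KM). NADPH-driven reaction ran 60 min at RT after 10 min compound preincubation; data scaled to 57 uM ketoconazole as 100% inhibition.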

[10] = biological target: Cytochrome P450 2C19 (Homo sapiens) (UniProt P33261); assay: qHTS Assay for Inhibitors and Substrates of Cytochrome P450 2C19 (AID 899; active means well fitted curve in the direction sought with a large enough effect; an effect the other way counts as inactive or inconclusive; further: potency means the concentration at half of the fitted maximal effect; nearly all actives have a fitted effect of over 60% in size); settings: recombinant CYP2C19, luciferin-H EGE luminescence; series mostly up to 11.4 µM
Outline: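 Luminescent read-out of luciferin formed from Luciferin-H EGE (10uM, equal to KM). Enzyme 5nM in 50mM KPO4; compound added, 10 min at 37C, then NADPH regenerating system for 60 min at 37C. Full inhibition defined by 57uM ketoconazole.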

[11] = biological target: Cytochrome P450 2C9 (Homo sapiens) (UniProt P11712); assay: qHTS Assay for Inhibitors and Substrates of Cytochrome P450 2C9 (AID 883; active means well fitted curve in the direction sought with a large enough effect; an effect the other way counts as inactive or inconclusive; further: potency means the concentration at half of the fitted maximal effect; nearly all actives have a fitted effect of over 60% in size); settings: recombinant CYP2C9, luciferin-H luminescence, 60 min; series mostly up to 11.4 µM
Outline: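 10nM CYP2C9 + 100uM Luciferin-H (=KM), 25mM KPO4; cpd 10 min 37C; NADPH regen, 60 min 37C; stop/detect with P450 Glo-Buffer 20 min; luminescence. Norm. to 57uM sulphaphenazole as full inhibition.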

[12] = biological target: Mitogen-activated protein kinase 10 (Mus musculus) (UniProt Q61831); assay: JNK3 AlphaScreen Assay (AID 530); settings: JNK3 lysate, c-Jun phosphorylation; series mostly up to 11.4 µM;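 further: kinase came from lysate of stimulated human HepG2 cells; signal reports phosphorylation of biotinylated GST-cJun 1-79 at Ser73 with 10 µM ATP; on the % scale 0 is the no-effect control and ±100 the full control effect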
Outline: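 Activity was read by AlphaScreen after JNK3-containing HepG2 lysate (cytokine pre-activated) phosphorylated biotinylated GST-cJun with 10 uM ATP at room temperature. Phospho-Ser73 cJun antibody with Protein-A acceptor beads provided detection.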

[13] = biological target: Cytochrome P450 3A4 (Homo sapiens) (UniProt P08684); assay: qHTS Assay for Activators of Cytochrome P450 3A4 (AID 885; active means well fitted curve in the direction sought with a large enough effect; an effect the other way counts as inactive or inconclusive; further: nearly all actives have a fitted effect of over 65% in size); settings: recombinant CYP3A4, Luciferin-PPXE luminescence, 60 min; series mostly up to 11.4 µM
Outline: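 CYP3A4 activity: Luciferin-PPXE O-dealkylation, 25uM substrate, 200mM KPO4, RT throughout. Read-out is luciferase luminescence; higher values reflect activation.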

[14] = qHTS Assay for Identification of Small Molecule Agonists for Hypoxia Response Element Signaling Pathway (AID 914; active means well fitted activation curve with a large enough effect in the signal ratio, with a control signal flat, not every such curve was filed as active; the % refers to the signal ratio; further: % of control where 0% means no effect); settings: ME-180 (cervical carcinoma) HRE-bla reporter, beta-lactamase ratio, CoCl2, 17 h; activation: stronger effect = higher value
Outline: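 HRE-bla ME-180 assay for agonist-like enhancement of an EC50 CoCl2 stimulus: 17 h at 37 degrees Celsius, CCF4 for 2.5 h, ratiometric 460/530 nm signal converted to %Activity and fitted to AC50.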

Lysosomal acid glucosylceramidase (Homo sapiens), sequence (P04062 whole entry, looked up): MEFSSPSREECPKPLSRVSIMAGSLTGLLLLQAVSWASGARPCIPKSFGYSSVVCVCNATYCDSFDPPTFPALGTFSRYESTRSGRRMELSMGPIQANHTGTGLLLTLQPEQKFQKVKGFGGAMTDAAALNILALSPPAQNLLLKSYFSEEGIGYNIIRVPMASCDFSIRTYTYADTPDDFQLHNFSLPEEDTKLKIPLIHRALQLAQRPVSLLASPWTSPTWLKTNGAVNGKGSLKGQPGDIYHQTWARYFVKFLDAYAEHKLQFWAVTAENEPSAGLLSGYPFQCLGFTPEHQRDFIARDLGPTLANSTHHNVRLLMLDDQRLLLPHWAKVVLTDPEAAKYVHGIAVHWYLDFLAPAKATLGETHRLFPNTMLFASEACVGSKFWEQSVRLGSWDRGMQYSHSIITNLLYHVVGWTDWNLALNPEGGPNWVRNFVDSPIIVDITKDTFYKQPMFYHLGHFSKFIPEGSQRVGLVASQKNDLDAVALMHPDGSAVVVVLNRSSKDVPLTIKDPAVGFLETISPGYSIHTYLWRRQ
Cytochrome P450 3A4 (Homo sapiens), sequence (P08684 whole entry, looked up): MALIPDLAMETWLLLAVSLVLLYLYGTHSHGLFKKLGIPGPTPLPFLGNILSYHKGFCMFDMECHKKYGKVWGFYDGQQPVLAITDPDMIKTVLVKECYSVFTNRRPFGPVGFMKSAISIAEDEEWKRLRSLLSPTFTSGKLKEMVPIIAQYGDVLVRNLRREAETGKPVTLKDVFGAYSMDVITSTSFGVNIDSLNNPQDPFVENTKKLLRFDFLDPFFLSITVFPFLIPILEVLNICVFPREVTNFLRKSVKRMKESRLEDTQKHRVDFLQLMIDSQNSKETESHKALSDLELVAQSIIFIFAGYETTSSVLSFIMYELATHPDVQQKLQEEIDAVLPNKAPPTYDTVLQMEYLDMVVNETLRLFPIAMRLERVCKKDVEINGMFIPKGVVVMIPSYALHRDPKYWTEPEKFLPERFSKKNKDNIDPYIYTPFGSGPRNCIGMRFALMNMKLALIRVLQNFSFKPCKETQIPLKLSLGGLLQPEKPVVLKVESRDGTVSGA
Cytochrome P450 1A2 (Homo sapiens), sequence (P05177 whole entry, looked up): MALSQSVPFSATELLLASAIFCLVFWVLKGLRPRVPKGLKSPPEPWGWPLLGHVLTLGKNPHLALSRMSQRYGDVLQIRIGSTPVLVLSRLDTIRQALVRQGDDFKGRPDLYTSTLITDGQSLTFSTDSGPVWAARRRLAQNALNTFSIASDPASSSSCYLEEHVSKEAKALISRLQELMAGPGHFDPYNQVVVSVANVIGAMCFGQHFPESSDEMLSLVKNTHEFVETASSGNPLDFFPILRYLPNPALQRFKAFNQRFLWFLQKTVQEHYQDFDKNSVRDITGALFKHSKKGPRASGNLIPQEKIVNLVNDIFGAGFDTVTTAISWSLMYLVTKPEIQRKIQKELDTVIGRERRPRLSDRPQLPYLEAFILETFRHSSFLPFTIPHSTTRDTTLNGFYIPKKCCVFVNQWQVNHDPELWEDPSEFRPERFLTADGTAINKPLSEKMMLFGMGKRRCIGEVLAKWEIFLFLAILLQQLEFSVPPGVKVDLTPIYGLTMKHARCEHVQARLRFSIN
3',5'-cyclic-AMP phosphodiesterase 4B (Homo sapiens), sequence (Q07343 whole entry, looked up): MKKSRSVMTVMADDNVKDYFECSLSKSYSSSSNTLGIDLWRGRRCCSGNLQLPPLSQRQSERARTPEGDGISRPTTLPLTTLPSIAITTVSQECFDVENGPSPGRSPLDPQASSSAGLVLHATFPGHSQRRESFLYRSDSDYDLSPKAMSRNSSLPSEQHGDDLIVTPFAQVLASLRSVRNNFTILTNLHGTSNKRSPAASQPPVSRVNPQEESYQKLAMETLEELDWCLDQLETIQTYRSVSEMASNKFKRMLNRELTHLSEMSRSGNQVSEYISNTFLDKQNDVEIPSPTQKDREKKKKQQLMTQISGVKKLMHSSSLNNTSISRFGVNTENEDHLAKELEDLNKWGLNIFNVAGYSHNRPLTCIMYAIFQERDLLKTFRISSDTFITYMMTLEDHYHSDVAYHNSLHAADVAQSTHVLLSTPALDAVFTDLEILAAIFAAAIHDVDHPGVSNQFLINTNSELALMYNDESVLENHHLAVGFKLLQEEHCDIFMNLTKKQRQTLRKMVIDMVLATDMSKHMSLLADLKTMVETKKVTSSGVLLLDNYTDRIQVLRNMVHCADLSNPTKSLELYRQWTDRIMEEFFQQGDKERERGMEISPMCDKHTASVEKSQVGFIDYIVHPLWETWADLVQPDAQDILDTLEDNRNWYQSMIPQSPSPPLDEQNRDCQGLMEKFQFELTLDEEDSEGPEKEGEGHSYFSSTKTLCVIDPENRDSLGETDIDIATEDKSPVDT
Glucocorticoid receptor (Homo sapiens), sequence (P04150 whole entry, looked up, the tested form may be a part): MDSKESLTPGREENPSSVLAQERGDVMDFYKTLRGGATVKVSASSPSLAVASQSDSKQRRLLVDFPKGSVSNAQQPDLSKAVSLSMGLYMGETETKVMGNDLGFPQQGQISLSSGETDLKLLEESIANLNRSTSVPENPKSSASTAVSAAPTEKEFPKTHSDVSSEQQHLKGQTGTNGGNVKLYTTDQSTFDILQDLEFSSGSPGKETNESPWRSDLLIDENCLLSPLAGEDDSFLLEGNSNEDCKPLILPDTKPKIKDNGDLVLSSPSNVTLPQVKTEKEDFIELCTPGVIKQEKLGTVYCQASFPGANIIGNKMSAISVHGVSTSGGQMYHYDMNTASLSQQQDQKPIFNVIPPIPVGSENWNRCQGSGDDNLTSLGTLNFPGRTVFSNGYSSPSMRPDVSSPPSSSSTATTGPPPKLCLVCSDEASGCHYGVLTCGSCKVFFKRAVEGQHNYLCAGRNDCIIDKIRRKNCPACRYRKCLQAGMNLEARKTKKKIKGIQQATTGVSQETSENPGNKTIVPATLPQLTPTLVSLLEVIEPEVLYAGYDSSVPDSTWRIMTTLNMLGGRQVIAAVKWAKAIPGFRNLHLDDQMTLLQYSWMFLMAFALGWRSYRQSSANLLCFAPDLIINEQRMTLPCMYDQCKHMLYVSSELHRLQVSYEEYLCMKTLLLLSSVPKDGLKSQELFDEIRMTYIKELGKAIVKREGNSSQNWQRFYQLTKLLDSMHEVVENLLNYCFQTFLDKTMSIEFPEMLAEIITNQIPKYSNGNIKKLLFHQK
Cytochrome P450 2C9 (Homo sapiens), sequence (P11712 whole entry, looked up): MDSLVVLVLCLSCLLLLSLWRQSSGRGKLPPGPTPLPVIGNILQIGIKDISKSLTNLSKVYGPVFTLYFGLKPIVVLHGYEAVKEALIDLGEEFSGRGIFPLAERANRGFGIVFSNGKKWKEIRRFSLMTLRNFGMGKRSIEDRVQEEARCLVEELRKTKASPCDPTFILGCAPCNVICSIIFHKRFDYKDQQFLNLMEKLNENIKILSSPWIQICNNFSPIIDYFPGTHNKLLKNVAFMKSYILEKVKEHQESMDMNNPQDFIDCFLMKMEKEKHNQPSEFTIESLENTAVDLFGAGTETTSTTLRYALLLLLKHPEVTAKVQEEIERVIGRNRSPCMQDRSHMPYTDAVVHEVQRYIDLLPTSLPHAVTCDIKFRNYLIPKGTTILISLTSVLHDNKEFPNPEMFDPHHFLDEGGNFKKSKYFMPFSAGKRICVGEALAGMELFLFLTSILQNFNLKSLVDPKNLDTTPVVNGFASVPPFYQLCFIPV
Cytochrome P450 2C19 (Homo sapiens), sequence (P33261 whole entry, looked up): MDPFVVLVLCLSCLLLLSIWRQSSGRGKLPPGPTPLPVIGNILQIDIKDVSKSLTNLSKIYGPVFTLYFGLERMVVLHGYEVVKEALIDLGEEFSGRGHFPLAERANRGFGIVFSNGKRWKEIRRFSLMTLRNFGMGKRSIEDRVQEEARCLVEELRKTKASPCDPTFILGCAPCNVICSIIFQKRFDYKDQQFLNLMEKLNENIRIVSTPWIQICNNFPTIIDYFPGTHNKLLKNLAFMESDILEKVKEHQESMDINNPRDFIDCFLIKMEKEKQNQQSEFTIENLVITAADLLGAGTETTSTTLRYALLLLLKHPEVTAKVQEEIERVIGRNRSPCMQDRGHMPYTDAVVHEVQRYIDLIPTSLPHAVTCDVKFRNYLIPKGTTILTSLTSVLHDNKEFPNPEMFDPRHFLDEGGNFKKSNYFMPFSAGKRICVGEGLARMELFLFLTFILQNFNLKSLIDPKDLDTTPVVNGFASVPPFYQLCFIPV

Nc1nc(SC/C=C\c2ccccc2)c2[nH]cnc2n1
active: Potency [3] 5.01 µM | Potency [9] 2.51 µM | Potency [10] 1.58 µM
inactive: Potency [1] > 11.4 µM | activity change, negative = inhibition [2] 6.66% | activity change, negative = inhibition [4] 24.8% | activity, negative = inhibition [5] 1.2% | Potency [6] > 46 µM | Potency [7] > 9.22 µM | Potency [8]

O=C(O)c1cc(C(=O)C(=O)c2cc(C(=O)O)c(O)c3ccccc23)c2ccccc2c1O
active: Potency [11] 0.316 µM
inactive: Potency [1] > 11.4 µM | activity change, negative = inhibition [2] 22.7% | Potency [3] | activity change, negative = inhibition [4] 10.6% | activity, negative = inhibition [5] 0.955% | Potency [6] > 46 µM | Potency [7] > 9.22 µM

O=C(CCCc1ccccn1)c1ccccc1
inactive: Potency [1] > 11.4 µM | activity change, negative = inhibition [2] 4.82% | activity change, negative = inhibition [4] 1.79% | activity, negative = inhibition [5] 2.46% | Potency [6] > 46 µM | Potency [12] | Potency [8]
active: Potency [3] 5.01 µM

CCOC(=O)[C@@H](O)Cc1cnc2ccccc2n1
active: Potency [3] 3.16 µM
inactive: Potency [1] > 11.4 µM | activity change, negative = inhibition [2] 5.54% | activity change, negative = inhibition [4] -6.57% | activity, negative = inhibition [5] -5.21% | Potency [6] > 46 µM | Potency [12] | Potency [8]

O=C(Nc1cccc(Cl)c1)Nn1cnnc1
inactive: Potency [1] > 11.4 µM | activity change, negative = inhibition [2] 0.989% | activity change, negative = inhibition [4] -6.38% | activity, negative = inhibition [5] -6.44% | Potency [6] > 46 µM | Potency [12] | Potency [8] | Potency [13]
active: Potency [3] 3.16 µM

Nc1nc(-c2cccs2)cs1
inactive: Potency [1] > 11.4 µM | activity change, negative = inhibition [2] 1.24% | activity change, negative = inhibition [3] -30.1% [at 2.29 µM] | activity change, negative = inhibition [4] 6.96% | activity, negative = inhibition [5] 5.4% | Potency [6] > 46 µM | Potency [7] > 9.22 µM | Potency [8] | Potency [13] | activation [14] -9.81%

O=c1[nH]c(=S)[nH]c2c1CN(CCCN1CCOCC1)CN2
inactive: Potency [1] > 11.4 µM | activity change, negative = inhibition [2] 3.35% | activity change, negative = inhibition [3] -13.5% [at 2.29 µM] | activity change, negative = inhibition [4] 4.33% | activity, negative = inhibition [5] 4.09% | Potency [6] > 46 µM | Potency [12] | Potency [8]

CSc1nnnc2ccccc12
active: Potency [3] 3.16 µM
inactive: Potency [1] > 11.4 µM | activity change, negative = inhibition [2] -4.35% | activity change, negative = inhibition [4] 3.54% | activity, negative = inhibition [5] 0.181% | Potency [6] > 46 µM | Potency [12] | Potency [8]
